# Results: the supplement of paper PMC8728848
# Only a selection was taken, and the strongest signals are over-represented in it overall.
# B1: FaeGad (Escherichia coli) (protein)
# chain: WMTGDFNGSVDIGGSITADDYRQKWEWEVGTGLNGFGSVLNDLTNGGTKLTITVTGNKPILLGRTKEAFATPVTSGVDGIPHIAFTDYEGASVELRNPDGETEKGLTYFVLPMKNAEGTKVGSVKVNASYAGALGRGGVTSADGELMSLFAEGSHAIFYGGLPTNVKNSELKGGSAAAARTELFGSLSKNDILGQIQRVNANITSLVNVPGSFNENMAYTDGSVVSVAYALGIANGQTIEATFNQAVTTSTQWSAPLNVAITYY
# Columns and labels:
# Assay in all cases: glycan array binding signal (z-score within array); higher = stronger binding
# Conditions in all cases: glycan notation: IUPAC condensed, linker removed
# [1] = molecular target: Fuc(a1-2)Gal(b1-3)GalNAc(b1-3)Gal(a1-4)Gal(b1-4)Glc
# How it was run: (§1)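 From the Consortium for Functional Glycomics database, 3228 arrays were curated, keeping only those whose protein sequence was available. Binding is given as a within-array Z-score averaged across arrays sharing a protein sequence and across linkers. Negative Z-scores can be read as non-binding.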
# [2] = molecular target: Fuc(a1-2)GlcNAc
# How it was run: as §1
# [3] = molecular target: Gal(a1-6)Glc
# How it was run: as §1
# [4] = molecular target: Gal(b1-3)[Fuc(a1-4)]GlcNAc(b1-3)Gal(b1-4)[Fuc(a1-3)]GlcNAc
# How it was run: as §1
# [5] = molecular target: Gal(b1-4)Glc6S
# How it was run: as §1
# [6] = molecular target: Gal(b1-4)GlcNAc(b1-3)Gal(b1-4)Glc
# How it was run: as §1
# [7] = molecular target: Glc(a1-4)Glc
# How it was run: as §1
# [8] = molecular target: Glc(a1-6)Glc(a1-6)Glc
# How it was run: as §1
# [9] = molecular target: Glc(b1-4)Glc
# How it was run: as §1
# [10] = molecular target: GlcNAc(a1-3)Gal(b1-4)GlcNAc
# How it was run: as §1
# [11] = molecular target: GlcNAc(b1-4)GlcNAc(b1-4)GlcNAc
# How it was run: as §1
# [12] = molecular target: Man(a1-2)Man(a1-2)Man(a1-6)[Man(a1-3)]Man
# How it was run: as §1
# [13] = molecular target: Neu5Ac(a2-3)Gal(b1-4)[Fuc(a1-3)]GlcNAc
# How it was run: as §1
# [14] = molecular target: Neu5Ac(a2-3)Gal(b1-4)[Fuc(a1-3)]GlcNAc(b1-3)Gal(b1-4)[Fuc(a1-3)]GlcNAc(b1-3)Gal(b1-4)[Fuc(a1-3)]GlcNAc
# How it was run: as §1
# [15] = molecular target: Neu5Ac(a2-3)GalNAc
# How it was run: as §1
# [16] = molecular target: Neu5Ac(a2-6)Gal(b1-4)GlcNAc(b1-3)Gal(b1-4)GlcNAc
# How it was run: as §1
# [17] = molecular target: Neu5Ac(a2-6)Gal(b1-4)GlcNAc(b1-3)Gal(b1-4)[Fuc(a1-3)]GlcNAc(b1-3)Gal(b1-4)[Fuc(a1-3)]GlcNAc
# How it was run: as §1
# [18] = molecular target: Neu5Ac(a2-8)Neu5Ac(a2-8)Neu5Ac
# How it was run: as §1
binder,measurement,setting,value
B1,glycan array binding signal (z-score),[1],-0.404
same,glycan array binding signal (z-score),[2],-0.247
same,glycan array binding signal (z-score),[3],0.615
same,glycan array binding signal (z-score),[4],0.979
same,glycan array binding signal (z-score),[5],0.601
same,glycan array binding signal (z-score),[6],0.629
same,glycan array binding signal (z-score),[7],9.55
same,glycan array binding signal (z-score),[8],10.2
same,glycan array binding signal (z-score),[9],3.57
same,glycan array binding signal (z-score),[10],0.188
same,glycan array binding signal (z-score),[11],0.137
same,glycan array binding signal (z-score),[12],1.83
same,glycan array binding signal (z-score),[13],-0.45
same,glycan array binding signal (z-score),[14],-0.187
same,glycan array binding signal (z-score),[15],-0.452
same,glycan array binding signal (z-score),[16],-0.289
same,glycan array binding signal (z-score),[17],-0.414
same,glycan array binding signal (z-score),[18],-0.377
